PubChem BioAssay (NCI)
Compounds without any hit were thinned out: in the full panel of roughly 79,000, 15% have a hit. A number with no mark means an inactive call. The source made the active and inactive calls. Cut-off read from the data, not from the text of the source: active = growth inhibition above about 70%; inactive = the rest.

Tests used:
[1] = NCI Yeast Anticancer Drug Screen. Data for the rad50 strain (AID 155);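 note: 0% = growth of vehicle-only cultures of the same strain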; conditions: S. cerevisiae rad50 strain growth inhibition; at 50.0 µM; stronger effect = higher value
How it was run: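 Vehicle-treated cultures provide the reference for the growth inhibition reported for compound-exposed, repair-deficient yeast.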

[2] = NCI Yeast Anticancer Drug Screen. Data for the mec2-1 strain (AID 157); conditions: S. cerevisiae mec2-1 strain, at 50.0 µM, stronger effect = higher value
How it was run: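 Mutant yeast (mec2-1) grown with compound; growth inhibition relative to vehicle control reported.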

[3] = NCI Yeast Anticancer Drug Screen. Data for the sgs1 mgt1 strain (AID 161);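 note: 0% = growth of cultures given vehicle only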; conditions: S. cerevisiae sgs1 mgt1 strain, at 50.0 µM, stronger effect = higher value
How it was run: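 Compounds are added to genetically altered yeast, and growth is compared with cultures given vehicle alone to give percent inhibition.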

[4] = NCI Yeast Anticancer Drug Screen. Data for the cln2 rad14 strain (AID 165);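 note: 0% = growth equal to vehicle treated cultures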; conditions: S. cerevisiae cln2 rad14 strain, at 50.0 µM, stronger effect = higher value
How it was run: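 Readout is yeast growth inhibition versus vehicle-treated controls, using a strain with cln2 and rad14 alterations exposed to compound.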

[5] = NCI Yeast Anticancer Drug Screen. Data for the bub3 strain (AID 167); conditions: S. cerevisiae bub3 mutant strain, at 50.0 µM, stronger effect = higher value
How it was run: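 Mutant yeast screening strain plus compound; vehicle-treated cultures serve as the 0% inhibition reference.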

[6] = NCI Yeast Anticancer Drug Screen. Data for the mlh1 rad18 strain (AID 175); conditions: S. cerevisiae mlh1 rad18 strain growth inhibition; at 50.0 µM; stronger effect = higher value
How it was run: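 Genetically defined yeast (DNA repair-deficient) exposed to compounds; growth inhibition determined relative to vehicle.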

Row | Compound | growth inhibition [1] | growth inhibition [2] | growth inhibition [3] | growth inhibition [4] | growth inhibition [5] | growth inhibition [6]
1 | O=C(O)c1cc2c(c3c1CCCC3)CCC1CCCC21 (stereo unspecified) | 13.2% | 26.4% | 33.4% | -6.25% | 20.8% | 27.9%
2 | COc1ccc(N(Cc2ccc(C)o2)C(=S)Nc2ccccc2)cc1 | -3.6% | -5.4% | 9.7% | 8.9% | 36% | 7.05%
3 | COc1cc(C=Nc2ccc(Cl)cc2)ccc1O | -35.9% | -25.9% | -19.1% | -20.6% | -24.9% | -43.3%
4 | Cc1c(N=Nc2cccc(F)c2)c(-c2ccccc2)nn1C(=S)S | 20.2% | 5.25% | 11.7% | 15.9% | 26.8% | 16.7%
5 | Nc1ccc2ccc3ccccc3c2c1 | 50.8% | 5.6% | 43.4% | 31.8% | 27.5% | 44.2%
6 | CNc1ncnc2c1ncn2C1OC(CO)C(O)C1O (stereo unspecified) | -1.4% | 9.95% | 4.45% | -20.1% | -4.1% | 6%
7 | O=C(O)COc1c(F)cc(F)cc1Cl | 18.1% | 1.9% | 18.4% | -1.05% | 12% | 7.35%
8 | CC12CCCC=C1N(C=O)c1ccccc12 (stereo unspecified) | -6.1% | 26.3% | 14.7% | 11.6% | -28.1% | 16.8%
9 | CN1NC(c2ccccc2)NN(C)C1=S | -19.8% | -25.6% | -12% | -16.6% | -4.45% | 3.05%
10 | CCN(CC)CCOC1CCCCC1Cc1ccccn1 (stereo unspecified) | -1.55% | 14.8% | 8.85% | -25.2% | -3.65% | 5.85%
11 | CCOC(=O)CNC(N)=O | 33.6% | 15.3% | -19.5% | 19.4% | 23.8% | 5.2%
12 | O=C(c1ccc(Cl)cc1)c1cccc(Cl)c1 | -6.35% | -16.1% | -3.7% | -1.5% | -10% | 6.3%
13 | CCOC(=O)CS(=O)(=O)C1CCCCC1c1cc(OC)c(OC)c(OC)c1 (stereo unspecified) | 3.25% | -3.2% | -5% | -6.7% | 0.6% | 10.4%
14 | CCOC(=O)N/N=C(\CC)NO | 2.45% | 1.35% | -7.7% | -7% | 12.8% | 5.7%
15 | Cc1ccc(S(=O)(=O)C2(NC(=O)c3ccc(Cl)cc3)CC2)cc1 | 10.6% | 15.5% | -6.9% | 5.4% | -11.5% | -2.4%
16 | Cc1ccc(S(=O)(=O)Nn2nnnc2N)cc1 | -7.85% | 11.7% | -7.6% | -4.4% | -4.65% | 7.25%
17 | CN(C)n1c(O)c(N=O)sc1=S | -30.9% | -6.25% | -7.65% | -25.7% | -10.1% | 5.55%
18 | O=C(O)/C=C\C(=O)Nc1ccc2c(c1)-c1ccccc1C2 | -6.95% | -16.4% | -14.6% | -22.4% | -28.1% | 2.15%
19 | CCC(=O)OCCN(C)C | -28% | -50.4% | 0.65% | 10.8% | -19.3% | -8.35%
20 | COc1[nH]c2ccccc2c1C=O | 45.1% | 30.6% | 22.3% | 17.1% | 11% | 24.1%
21 | CC(=O)OC1(C(=O)O)CCCCC1 | 5.8% | 14% | -0.05% | -19.9% | 5.25% | 9.65%

Row | Compound | growth inhibition [1] | growth inhibition [2] | growth inhibition [3] | growth inhibition [4] | growth inhibition [5] | growth inhibition [6]
22 | O=C(O)CCC(NC(=O)c1ccc(Nc2nc3ccc(C(F)(F)F)cc3nc2-c2ccccc2)cc1)C(=O)O (stereo unspecified) | -11.5% | 11.9% | 4.75% | -8.75% | 1.25% | -0.05%
23 | CC(C)C1CCC(C)(C(N)=O)C1 (stereo unspecified) | 8.2% | 2.65% | -1.3% | -23.4% | -8.25% | -2.1%
24 | CCC(C)C1SCC(=O)N1c1nncs1 (stereo unspecified) | 10.6% | 7.45% | 6.55% | -4.6% | 4.9% | 16.4%
25 | O=C(OC1C#CCSCC#C/C=C\1)c1ccc2c(c1)C(=O)c1ccccc1C2=O (stereo unspecified) | -0.05% | -34% | -53.2% | -37% | -16.9% | -61.6%
26 | O=c1cc(-c2ccccc2F)[nH]c2ccc(N3CCCC3)cc12 | 13.6% | 6.2% | 25.5% | 0.65% | 22.3% | 23.6%
27 | CC(O)C(=O)OCCOc1ccccc1 (stereo unspecified) | 12.7% | -6.3% | -3.05% | 5.5% | -14.3% | -140%
28 | CC(=O)OC1C(COS(=O)(=O)c2ccc(C)cc2)OCOC(COS(=O)(=O)c2ccc(C)cc2)C1OC(C)=O (stereo unspecified) | 0.2% | 4.4% | -0.55% | -26.2% | -0.7% | 18.4%
29 | CNC(=S)NNC(=O)c1ccncc1 | 11.4% | 10.7% | 13.6% | 18.6% | -0.65% | 13.3%
30 | C#CCN(C)Cc1cc(OC)c(OC)c(OC)c1 | -43.2% | -0.75% | 6.55% | -10.9% | 7.65% | 14.4%
31 | Cc1ccc(C)c2c(Cl)c3c(C)ccc(C)c3nc12 | -8.45% | -4.65% | 0.3% | -29.4% | -9.8% | 7.25%
32 | Cc1nc2c(-c3ccccc3)[nH]c(C)c2c(=O)o1 | -17.2% | -40.1% | -31.9% | -8.8% | -18.5% | -24.4%
33 | Cc1ccc(-c2c(C#N)c(-c3ccc(Cl)cc3)c(C#N)c(=O)n2NS(=O)(=O)c2ccc(C)cc2)cc1 | 20.9% | 19.8% | 30.4% | 44.6% | 15.7% | 13.2%
34 | O=C(CCC(=O)Nc1cccc([N+](=O)[O-])c1)CC(=O)c1ccc(Cl)cc1 | -26.6% | -4% | -7.9% | -25% | -12.1% | -23.3%
35 | O=C(N/N=C/c1cccc(C(F)(F)F)c1)c1ccncc1 | 12.8% | 6.7% | 11.1% | -15.7% | 8.05% | 5.85%
36 | COC(=O)C(C)CC(=O)c1ccc2ccc3cccc4ccc1c2c34 (stereo unspecified) | -16.9% | -18.4% | -2.05% | -35.4% | 19.4% | -4.2%
37 | CC1CC[P+](C)(Cc2ccccc2)C1 (mixture of isomers) | 8.7% | 0.8% | -18.4% | 1.9% | 5.45% | 18.6%
38 | CC1(C)CC2C(C1=O)C1(C)CCCC2(C)C1=O (stereo unspecified) | -11.8% | -7.1% | -26.6% | -14.8% | 3% | -46.5%
39 | COC(=O)c1nnn(-c2cccc(Cl)c2)c1N | 3.7% | -6.1% | -0.25% | 15.7% | -26.9% | 20.4%
40 | O=C(NCCNCCCNC(=O)c1cc(-c2ccccc2)nc2ccccc12)c1cccc(OCc2ccccc2)c1OCc1ccccc1 | 86.3% (active) | 90.9% (active) | 90.3% (active) | 87.5% (active) | 89.2% (active) | 85.8% (active)
41 | CCCCCCCC[n+]1cccc(C#N)c1 | 12.7% | 23.6% | 21.4% | 16.7% | 36% | 19.1%
